{"source": "PubChem BioAssay", "note": "Values without a mark were called inactive. The rule behind the calls is not given here.", "data": [{"biological_target": "Pantothenate synthetase (Mycobacterium tuberculosis (strain ATCC 25618 / H37Rv)) (UniProt P9WIL5)", "sequence (P9WIL5 whole entry, looked up)": "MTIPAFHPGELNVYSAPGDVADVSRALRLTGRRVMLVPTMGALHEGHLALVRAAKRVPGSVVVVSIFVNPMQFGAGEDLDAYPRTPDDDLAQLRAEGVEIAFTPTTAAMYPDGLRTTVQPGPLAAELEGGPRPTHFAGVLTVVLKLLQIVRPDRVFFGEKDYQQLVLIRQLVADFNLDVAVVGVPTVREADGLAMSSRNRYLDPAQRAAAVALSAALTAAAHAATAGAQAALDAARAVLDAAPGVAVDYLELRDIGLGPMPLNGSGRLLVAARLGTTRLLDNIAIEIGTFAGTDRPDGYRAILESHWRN", "test": "Coupled enzyme confirmation of inhibitors against recombinant Mtb PanC (AID 375);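 note: 0% = full reaction with vehicle and 100% = no enzyme background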", "details": "coupled enzyme assay; at 10 µM, stronger effect = higher value", "units": {"inhibition": "%"}, "values": [{"smiles": "CCCNC(=O)Nc1ccccc1C(=O)Nc1ccc(OC)cc1", "inhibition": 2}, {"smiles": "O=C(NCc1ccco1)c1ccc2c(=O)n(CC3CCCO3)c(=S)[nH]c2c1", "note": "(centres undefined)", "inhibition": 3}, {"smiles": "CCc1ccc(NC(=O)C2CC(=O)N(C(C)C)C2)cc1", "note": "(centres undefined)", "inhibition": 0}, {"smiles": "O=C(CN(C(=O)CCNC(=O)c1ccco1)c1ccccc1)NC1CCCC1", "inhibition": 2}, {"smiles": "Cc1nc2ccc(S(=O)(=O)NC(C(=O)Nc3nccs3)C(C)C)cc2s1", "note": "(centres undefined)", "inhibition": 0}, {"smiles": "Cc1nc(-c2ccc(NC(=O)c3cccs3)cc2)cs1", "inhibition": 0}, {"smiles": "CCOC(=O)C1CCN(S(=O)(=O)c2cc(Cl)c(C)cc2OC)CC1", "inhibition": 4}, {"smiles": "O=C(CCn1[nH]c(=O)c2ccccc2c1=O)NCCO", "inhibition": 0}, {"smiles": "COC(=O)c1cc(S(=O)(=O)N2CCC(C)CC2)ccc1F", "inhibition": 6}, {"smiles": "Cc1ccc(-c2cc(C(F)F)n3ncc(C(=O)N4CCN(c5ccccn5)CC4)c3n2)cc1", "inhibition": 6}, {"smiles": "COc1ccc(OC)c(C(C)NC=O)c1", "note": "(centres undefined)", "inhibition": 4}, {"smiles": "O=C(O)CCc1ccc(-c2cccs2)n1NC(=O)c1ccco1", "inhibition": 0}, {"smiles": "O=C(O)CC1SC(=Nc2cccc(C(F)(F)F)c2)NC1=O", "note": "(centres undefined)", "inhibition": 0}, {"smiles": "CC1CCCCC1NC(=O)C1CCN(C(=O)NC2CCCCC2)CC1", "note": "(centres undefined)", "inhibition": 0}, {"smiles": "COc1cc2c(=O)n(Cc3ccccc3)c(=O)n(CC(=O)NCc3ccco3)c2cc1OC", "inhibition": 7}, {"smiles": "O=C(c1ccccc1)c1ccc(N2CCNCC2)cc1", "inhibition": 3}, {"smiles": "CCCOc1ccc2nc(NC(=O)OC)[nH]c2c1", "inhibition": 0}, {"smiles": "CCOC(=O)C1=C(C)NC(SC(C)=O)=NC1c1ccc(OC(C)=O)c(OC)c1", "note": "(centres undefined)", "inhibition": 4}, {"smiles": "COc1ccc(-n2c(Cc3cccn3C)nnc2SCC(=O)Nc2cccc(OC)c2)cc1", "inhibition": 2}, {"smiles": "c1cc(CNc2ccc3c(c2)OCO3)ccn1", "inhibition": 0}, {"smiles": "CC1CCN(C(=O)Cn2c(=O)oc3ccccc32)CC1", "inhibition": 0}, {"smiles": "CC(C)(C)n1cnc2cc(NS(=O)(=O)c3ccc(Br)cc3)ccc21", "inhibition": 7}, {"smiles": "Cc1cc(C)cc(NS(=O)(=O)c2ccc3[nH]cc(C(=O)NCc4ccco4)c(=O)c3c2)c1", "inhibition": 0}, {"smiles": "CC(=O)Nc1ccc(NC(=O)c2cc(C)nn2-c2ccccc2)cc1", "inhibition": 2}, {"smiles": "CCn1cc(C(=O)O)c(=O)c2cc(F)c(N3CCNCC3)nc21", "inhibition": 6}, {"smiles": "COc1ccccc1N1CCN(C(=O)C2CC=CCC2C(=O)O)CC1", "note": "(centres undefined)", "inhibition": 14}, {"smiles": "C=C(c1cccc2ccccc12)P(=O)(O)O", "inhibition": 2}, {"smiles": "CN1C2C=C3C(C#N)=C(N)C(C#N)(C#N)[C@@H](c4ccc(Cl)cc4)[C@@H]3C1CC2", "note": "(some centres undefined)", "inhibition": 7}, {"smiles": "CC(CCc1ccccc1)NC(=O)C1CCCN(c2nnc(-n3cccc3)s2)C1", "note": "(centres undefined)", "inhibition": 0}, {"smiles": "CC1(C)Cc2noc(N)c2C(C)(C)N1OC(=O)c1cccs1", "inhibition": 0}, {"smiles": "O=C(O)/C=C/c1ccc(O)c(O)c1", "inhibition": 1}, {"smiles": "CS(=O)(=O)N(CC(=O)N1CCCCCC1)c1ccc(Br)cc1", "inhibition": 0}, {"smiles": "CCn1cc(C2Nc3ccccc3C(=O)N2O)c(C)n1", "note": "(centres undefined)", "inhibition": 0}, {"smiles": "CCc1ccc(Nc2cc(=O)n(C3CCCCC3)c(=O)[nH]2)cc1", "inhibition": 0}, {"smiles": "C[C@H](NC(=O)Nc1cccc(C(F)(F)F)c1)C(=O)O", "inhibition": 0}, {"smiles": "CC(=O)C1=C(C)OC(N)=C(C#N)C1c1ccncc1", "note": "(centres undefined)", "inhibition": 0}, {"smiles": "CCC(Sc1nc2sc(C(=O)OC)c(C)c2c(=O)n1N)C(=O)NCC1CCCO1", "note": "(centres undefined)", "inhibition": 4}, {"smiles": "C=C(C)C1Cc2c(C)nn(-c3nc(C)cc(C)n3)c2C1", "note": "(centres undefined)", "inhibition": 0}, {"smiles": "Oc1c(Cl)cc(Cl)cc1Sc1cc(Cl)cc(Cl)c1O", "inhibition": 0}]}]}
